Assay outcomes from PubChem BioAssay.
In the library only some 5.3% were active in any assay of this set; here they are far more common.
Marburg entry inh = qHTS for inhibitors of binding or entry into cells for Marburg Virus | Marburg virus pseudotyped entry inhibition, cell reporter | hit rate 1.8% among 300,000 | Potency, µM (doses to about 37.8 µM), for the others: top-dose activity change, negative = inhibition, actives largely listed as inhibitors; calls by dose curve; tested in HEK293 cells
Lassa entry inh = qHTS for Inhibitors of binding or entry into cells for Lassa Virus. Lassa virus pseudotype entry inhibition, cell reporter. Potency, µM (top dose mostly 37.9 µM), without a hit: at the top dose activity change, negative = inhibition, most hits filed as inhibitors. hit rate 1.2% among 300,000; calls by dose curve; tested in HEK293 cells; note: nearly all actives have a fitted effect of over 50% in size
VACV mCherry inh = qHTS for Stage-Specific Inhibitors of Vaccinia Orthopoxvirus: mCherry Reporter Primary qHTS. Vaccinia virus mCherry reporter infection, fluorescence. Potency, µM (doses to about 36.5 µM), for the others: top-dose activity change, negative = inhibition, hits mostly inhibitors. hit rate 0.63% among 310,000. AID 720579, 2013; calls by dose curve; tested in A549 cells; note: nearly all actives have a fitted effect of over 35% in size
VACV Venus inh = qHTS for Stage-Specific Inhibitors of Vaccinia Orthopoxvirus: Venus Reporter Primary qHTS; Vaccinia virus Venus reporter expression, fluorescence; Potency, µM (doses to about 36.5 µM), inactives show at the highest dose activity change, negative = inhibition, actives largely listed as inhibitors; hit rate 0.46% among 330,000; calls by dose curve; tested in A549 cells; note: nearly all actives have a fitted effect of over 30% in size
HCV inhibitor = qHTS Assay for Inhibitors of Hepatitis C Virus (HCV). Potency, µM (top dose mostly 41.8 µM), without a hit: top-dose activity change, negative = inhibition, most hits filed as inhibitors. hit rate 3.4% among 340,000. Huh7.5.1 HCVcc-Cre infection, luciferase reporter, 44 h. AID 651820, 2012; active = well fitted inhibition curve with a large enough effect; inconclusive = small, poorly fitted or top-dose-only effect, or another doubt; inactive = no such curve, though single readings can be large or run the other way
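Luciferase read-out (15 sec integration) after a 15 min room-temperature substrate step quantifies HCVcc-Cre infection. Cells, 1,000 per well, had compound added 4 h post-plating, then virus at ~0.5 moi, and were cultured 44 h.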
FMDV inh = High Throughput Screening for Foot and Mouth Disease Virus Antivirals | hit rate 1.2% among 410,000 | AID 1159524, 2015 | Potency, µM (titrated, usually from 57.9 µM), for inactives: at the highest dose activity change, negative = inhibition, hits mostly inhibitors | FMDV antiviral cell-based qHTS; calls by dose curve; tested in HEK293T cells; note: read-out not given here; nearly all actives have a fitted effect of over 45% in size
Active calls of the source: *; i = inactive; ? = inconclusive; nt = not tested or not shown; [ ] = dose if it differs, or a comment. % is set by controls: 0 for no effect and ±100 for the full control effect; potency is the fitted concentration of half-maximal effect.

SMILES	Marburg entry inh	Lassa entry inh	VACV mCherry inh	VACV Venus inh	HCV inhibitor	FMDV inh
CCOc1ccc(CNC(=O)Cn2nc(C)n3cccc3c2=O)cc1	26%[46.1 µM]	1%[46.1 µM]	-18%	0%	nt	-9%
COc1cc(/C=C(/C#N)C(=O)Nc2ccccc2)ccc1OCc1ccc(C(=O)O)cc1	nt	nt	-2%	-13%	-3%	3%
Cc1cccc(NC(=O)c2cc(S(=O)(=O)NCCc3ccccc3)ccc2F)c1C	nt	5%[46.1 µM]	-8%	-9%	nt	32%
COC(=O)[C@@H]1[C@H]2SC(C)(C)[C@H](C(=O)OC)N2C(=O)N1Cc1cc2ccccc2n1S(=O)(=O)c1ccccc1	nt	nt	i	-18%	nt	nt
COCCCN1CCN(C2Cc3ccccc3Sc3ccc(Cl)cc32)CC1 (centres undefined)	?	?	?	?	-15%	-9%
O=C(Nc1ccc2c(c1)OCCO2)c1ccccc1	?	?	-11%	-11%	-3%	-39%
CCCCN(CC)C(=O)CSc1c2c(nc3ccc(Cl)cc13)CCCC2	-1%[46.1 µM]	2%[46.1 µM]	-11%	-15%	nt	?
COCc1ccc(CN2CCOc3c(cc(-c4ccc(SC)cc4)cc3OC)C2)o1	nt	nt	-8%	1%	nt	-3%
CN(C)c1ccc(-n2cccc2/C=C/[N+](=O)[O-])cc1	?	?	-18%	-22%	10µM*	?
Clc1ccccc1OCc1nc(-c2ccccn2)no1	nt	nt	22%	1%	?	44%
CN1C2CCC1/C(=C\c1ccccc1F)C(=O)/C2=C/c1ccccc1F	2%	-26%	11µM*	?	-2%	-16%
COc1cccc(/C=N/Nc2cc(-n3nc(C)cc3-c3ccccc3)ncn2)c1O	?	?	13µM*	?	5.6µM*	?
COC(=O)C1=C(C)N=C2S[C@H](C)C(=O)N2[C@@H]1c1cccc(F)c1	-10%	nt	nt	nt	nt	nt
Brc1ccc(C2C=Cc3ccccc32)cc1 (centres undefined)	nt	nt	35%	12%	nt	nt
COc1ccc(CCNC(=O)c2cc3c(=O)n4ccccc4nc3n(CC3CCCO3)c2=N)cc1OC (centres undefined)	nt	nt	-9%	6%	8.9µM*	-23%
COc1ccc(-c2nc(CSCC(=O)N3CCN(C)CC3)c(C)o2)cc1OC	nt	nt	nt	nt	-5%	5%
CC1CCCC(C)N1C(=O)c1ccccc1Nc1ccc(SC(F)F)cc1 (centres undefined)	12µM*	?	nt	nt	2.8µM*	-27%
Cc1cccnc1NC(=S)NC(=O)/C=C/c1ccccc1	?	14%[46.1 µM]	-1%	-5%	13%	25%
CCOC(=O)C1CCCN(C(=O)c2ccccc2)CC1 (centres undefined)	nt	nt	8%	-5%	nt	-11%
COC(=O)c1ccccc1NC(=O)c1c(C)oc2ncn(C)c(=O)c12	7%[46.1 µM]	20%[46.1 µM]	-3%	-3%	nt	12%
O=S(=O)(Nc1c(S(=O)(=O)c2ccccc2)c2nc3ccccc3nc2n1C1CCCCC1)c1ccccc1	1%	-5%	13µM*	10µM*	8%	?
CCOc1cc(/C=N/NC(=O)COc2ccc(Cl)cc2)ccc1OS(=O)(=O)c1ccccc1	6.5µM*	?	?	?	5µM*	-24%
CCOc1ccc(CNC(=O)CSc2nnc(C)c3c(C)n(-c4ccccc4)nc23)cc1	nt	-16%[46.1 µM]	0%	-7%	nt	?
COC(=O)c1c(C)[nH]c(C(=O)OCC(=O)c2c(N)n(CC(C)C)c(=O)n(C)c2=O)c1C	?	?	i	-9%	4µM*	?
CC(=O)c1ccc(N2CCN(c3ccc(S(=O)(=O)NCCN(C)C)cc3[N+](=O)[O-])CC2)cc1	nt	nt	nt	nt	?	-4%
SMILES	Marburg entry inh	Lassa entry inh	VACV mCherry inh	VACV Venus inh	HCV inhibitor	FMDV inh
Cc1cc2c(nc1C)CCCN2C[C@@H](O)CN1CCN(C)CC1	18%[14.2 µM]	nt	nt	nt	nt	nt
CCCCN(C)CCNC(=O)C1CCCN(S(=O)(=O)c2ccc3c(c2)oc(=O)n3C)C1 (centres undefined)	3%[46.1 µM]	9%[46.1 µM]	3%	-6%	nt	-2%
O=C(Nc1ccc2c(c1)N(C1CCCC1)C(=O)c1ccccc1S2)c1ccccc1	nt	2.8µM*	-8%	-5%	nt	0%
CC(C)(C)c1ccc(S(=O)(=O)N2CCN(CCC#N)CC2)cc1	nt	nt	-9%	4%	2%	-18%
C=CCn1c(SCC(=O)c2ccccc2)nnc1-c1cc2ccccc2o1	?	-26%	nt	-28%	?	40µM*
Cc1ccc(Oc2nc(-c3ccccc3)ncc2S(=O)(=O)c2ccc(C)cc2)cc1	13%	?	nt	-4%	5.6µM*	0%
Oc1c(C(Nc2nc3ccccc3s2)c2ccco2)ccc2cccnc12 (centres undefined)	?	?	2.8µM*	?	2.5µM*	26%
Fc1cccc(Cc2c(-c3ccco3)nc3ccc(Br)cn23)c1	nt	nt	5%	2%	nt	35µM*
CC1CCN(c2ccc(-c3cccs3)nn2)CC1	nt	nt	i	-20%	0%	7.9µM*
CN(C(=O)C=Cc1ccccc1)c1ccccc1	4%[46.1 µM]	3%[46.1 µM]	-21%	-4%	-14%	36%
COCCn1c(SCC(=O)Nc2ncc(C)s2)nc2sc3c(c2c1=O)CCC3	nt	nt	nt	nt	2.2µM*	nt
Cc1nn(-c2ccccc2Cl)c(Cl)c1/C=N/Nc1cccc(C(=O)O)c1	?	?	-3%	-19%	29%	7.1µM*
O=C1N(c2ccccc2)C[C@@H]2C[C@@H](c3cc4ccccc4o3)N3CCC[C@@]123	?	?	0.89µM*	?	?	-29%
Cc1ccccc1CNC(=O)Cc1ccc(NC(=O)N2CCCCc3ccccc32)cc1	nt	?	-11%	-4%	nt	1%
Cc1cc(O)cc2c1C(c1ccc(F)cc1)CC1(CC(C)(C)NC(=S)N1)O2 (centres undefined)	-9%[46.1 µM]	?	-8%	-1%	22µM*	-22%
COC(=O)c1c(C(=O)OC)c2c3ccccc3cc(C3CC3)n2c1C(=O)OC	12%[14.2 µM]	nt	nt	nt	nt	nt
